Screening results: PubChem BioAssay, National Center for Advancing Translational Sciences (NCATS)
Pf Dd2 inh: inhibitors of Plasmodium falciparum Dd2 growth | Potency, µM (doses to about 28.9 µM), without a hit: top-dose activity, negative = inhibition, actives largely listed as inhibitors | P. falciparum Dd2 growth, SYBR Green, 72 h | 4.3% of 120,000 active | AID 1347417; active = well fitted inhibition curve with a large enough effect;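 note: plate controls were DMSO vehicle for no effect and reference drug for full effect; nearly all actives have a fitted effect of over 65% in size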
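Infected erythrocytes (Dd2, 0.3% parasitemia, 2.5% hematocrit final) are added to compound in RPMI-1640/Albumax II medium, grown 72 h at 37C in low oxygen, then lysed with saponin/Triton-X containing SYBR Green and read by fluorescence.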
Numbers without * were called inactive; ! = not active in a repeat; [ ] = another dose, or the depositor's remark. The entries come from a sample that favours hits as a whole. Potency is the fitted concentration of half-maximal effect.

For O=C(NCCc1ccc(Cl)cc1)c1nc(-c2ccc(Cl)nc2)c2cnccn12 the results were Pf Dd2 inh 8.9µM*.
Cc1ccc(NC(=O)C2CCCN(c3ncnc4c3nc3n4CCCCC3)C2)cc1F (configuration not stated) was read as Pf Dd2 inh 23%.
For O=S(=O)(c1ccc2nc(Nc3ccc(F)cc3)ccc2c1)N1CCCC1 the results were Pf Dd2 inh inactive.
O=C(Nc1nccs1)[C@@H]1C[C@@H](c2ccc(F)cc2)N([S+](=O)([O-])c2ccccc2)C1 was read as Pf Dd2 inh -9%[44.1 µM].
COc1ccc(C(=O)N2CCCN(C)c3ccccc32)c(C)c1 was read as Pf Dd2 inh inactive.
For COc1ccc(CCNC(=O)C2Cn3cccc3C(=O)N2CC(C)C)cc1OC (configuration not stated) the results were Pf Dd2 inh -8%.
Screening O=C1Cc2c(-c3ccsc3)n[nH]c2CN1Cc1ccccc1 returned Pf Dd2 inh 5.6µM*.
For Cn1ccc(C(=O)N[C@@H]2COCC[C@H]2Oc2ccc(CO)cc2)cc1=O the results were Pf Dd2 inh -7%.
`CC1=C[C@@H](CNC(=O)CCCC(=O)O)[C@H](C(C)C)C[C@H]1Cc1nc2ccc(Cl)cc2[nH]1` gave Pf Dd2 inh -6%.
NC1(C(=O)N2CCOC(CC(c3ccccc3)c3ccccc3)C2)CC1 (configuration not stated) was read as Pf Dd2 inh 10µM*.
For O=C(Nc1ccccc1Br)c1cc(S(=O)(=O)NC2CCCCC2)ccc1F the results were Pf Dd2 inh inactive.
For O=C(c1ccc(CC2CCNCC2)cc1)N1CCCC1 the results were Pf Dd2 inh 11%.
For Clc1cccc(-c2noc(-c3ccc(NCC4COCCO4)nc3)n2)c1 (configuration not stated) the results were Pf Dd2 inh -18%.
For O=C(c1nc(-c2ccc(Cl)cc2Cl)c2ccccn12)N1CCCC1 the results were Pf Dd2 inh -15%.
For Cc1cn2nc(C(=O)NCCc3ccc(S(N)(=O)=O)cc3)cc2c(N2CCCC2)n1 the results were Pf Dd2 inh 22%.
`COc1ccc(-c2nn(-c3ccccc3C)cc2CN(C)Cc2cn(C)nc2C)cc1F` gave Pf Dd2 inh inactive.
Screening Cc1noc(C)c1CC(=O)N1CCC(CC(=O)N(C)Cc2ccccc2)C1 (configuration not stated) returned Pf Dd2 inh -28%.
Screening CCCN1CCN(C(=O)c2ccc3c(c2)n(Cc2ccc(F)cc2)c(=O)c2ccnn23)CC1 returned Pf Dd2 inh -16%.
Screening COC(=O)c1cc(NC(=O)c2ccc3c(c2)N(Cc2cccc(Cl)c2)C(=O)c2ccccc2S3=O)cc(C(=O)OC)c1 (configuration not stated) returned Pf Dd2 inh 3.2µM*.
CC(C)NC(=O)c1nc(-c2cccnc2)c2cnccn12 was read as Pf Dd2 inh inactive.
COc1ncccc1-c1csc(CN2CCCC(C)(NC(C)=O)C2)c1 (configuration not stated) was read as Pf Dd2 inh inactive.
Screening Cc1cc(C)c2c(=O)c3c(oc2c1)C(=O)N(Cc1ccco1)C3c1ccc(F)cc1 (configuration not stated) returned Pf Dd2 inh 11%.
For CCC(C)c1ccc(OCC(=O)Nc2ccc(-c3nc4ncccc4o3)cc2)cc1 (configuration not stated) the results were Pf Dd2 inh 10µM*.
For CN1CC2(CCN(C(=O)CC3CCCCC3)CC2)CC1C(=O)N1CCOCC1 (configuration not stated) the results were Pf Dd2 inh -2%.
`COC(=O)c1cc2n(n1)CCN(C(=O)c1cc(-c3ccccc3O)n[nH]1)C2` gave Pf Dd2 inh -7%.
Cc1ncc(S(C)(=O)=O)c(NCCCNc2cccnc2)n1 was read as Pf Dd2 inh -7%.
Screening CN(Cc1ccsc1)C(=O)c1ccc(C#CC(C)(C)O)o1 returned Pf Dd2 inh -34%.
COc1cc(OCc2ccccc2)ccc1CN1C[C@@H]2CCN[C@@H]2C1 was read as Pf Dd2 inh 10µM*.
Screening CN(CC(=O)NCC1CCN(c2cnn(C)c(=O)c2)C1)C1CCNCC1 (configuration not stated) returned Pf Dd2 inh -1%.
For CCn1c(CO)nnc1C1CC(NC(=O)c2sccc2N)C1 (configuration not stated) the results were Pf Dd2 inh -24%.
Screening c1ccc(C(c2ccccc2)N2CCN(Cc3nc(-c4ccccn4)no3)CC2)cc1 returned Pf Dd2 inh -5%.
`COc1ccccc1OCC(=O)Nc1nc2c(s1)CC(C)CC2` (configuration not stated) gave Pf Dd2 inh 86%.
For COc1cc(OC)cc(C(=O)Nc2ccc3c(c2)n(C)c(=O)c(=O)n3C)c1 the results were Pf Dd2 inh 24%.
`Cc1ncccc1C(=O)NCC(=O)N1CCCCCNC(=O)CC1c1ccccc1` (configuration not stated) gave Pf Dd2 inh 14%.
For Cc1ccc(CNC(=O)Cn2cccc2-c2nc(-c3ccc(F)cc3)no2)cc1 the results were Pf Dd2 inh -10%.
Screening CCCn1cc(S(=O)(=O)c2ccc(C)c(C)c2)c(=O)c2cc(F)c(N3CCC(C)CC3)cc21 returned Pf Dd2 inh -10%.
Screening COc1ccc(CNC(=O)c2ccc(CN3C(=O)NC4(CCOCC4)C3=O)cc2)cc1 returned Pf Dd2 inh 24%.
`COc1cccc(C2=C(C(C)=O)Sc3nnc(C4CCCCC4)n3N2C(C)=O)c1` gave Pf Dd2 inh 1.3µM*.
Screening Cn1nccc1C(=O)N1CCC2(CCCCO2)CC1 returned Pf Dd2 inh 22%.
Screening COc1cc(-c2nc(SCC(=O)Nc3ccc(C)cc3)c(-c3ccc(F)cc3)[nH]2)cc(OC)c1OC returned Pf Dd2 inh inactive.
Screening COCc1nncn1C1CCN(C(=O)c2cc(C)cc(C)c2)CC1 returned Pf Dd2 inh 1%.
Screening CC(Sc1cn(CCNC(=O)c2ccccc2F)c2ccccc12)c1ccccc1 (configuration not stated) returned Pf Dd2 inh -20%.
For CCN1C(=O)C(O)(c2c(C)[nH]c3ccccc23)c2ccccc21 (configuration not stated) the results were Pf Dd2 inh 9%.
CCc1ccccc1C(=O)N1CC[C@@](O)(CCOC)[C@H](C)C1 was read as Pf Dd2 inh -10%.
Screening N#Cc1cccc(CN2Cc3[nH]cnc3C[C@H]2c2nc(-c3ccccc3)no2)c1 returned Pf Dd2 inh -20%[44.1 µM].
CN(C)c1nc2c(c(=O)[nH]1)CCN(Cc1ccc(Br)cc1)CC2 was read as Pf Dd2 inh 2µM*.
COc1ccc(C(CNC(=O)COc2ccc(Cl)c(C)c2)N2CCOCC2)cc1 (configuration not stated) was read as Pf Dd2 inh 3.5µM*.
For O=C1CC(c2c(Cl)cccc2Cl)c2c(ccc3ccccc23)N1 (configuration not stated) the results were Pf Dd2 inh inactive.
O=C(C1CC2(CCNCC2)CN1)N1CCN(c2nc3ccccc3o2)CC1 (configuration not stated) was read as Pf Dd2 inh 25%.
For CC(C)C1=NOC2(CCN(Cc3cccc4ccccc34)CC2)C1 the results were Pf Dd2 inh -20%[44.1 µM].
